# Results published in publication PMC7862700, “An all-to-all approach to the identification of sequence-specific readers for epigenetic DNA modifications on cytosine”.
# Key:
# Assay in all cases: DAPPL (digital affinity profiling via proximity ligation, sequencing); 10 mM Tris-HCl pH 7.5, 50 mM NaCl, 1 mM DTT, 4% glycerol, room temperature, 30 min; GST-TFs on glutathione beads, 16-mer random dsDNA library, 0.1% formaldehyde crosslink after washing; high values mean tight binding
# FEV = target: T1, FEV (Homo sapiens, UniProt Q99581 1-238); conditions: protein: recombinant; tags: N-terminal GST; dsDNA, one strand shown
# T1 sequence: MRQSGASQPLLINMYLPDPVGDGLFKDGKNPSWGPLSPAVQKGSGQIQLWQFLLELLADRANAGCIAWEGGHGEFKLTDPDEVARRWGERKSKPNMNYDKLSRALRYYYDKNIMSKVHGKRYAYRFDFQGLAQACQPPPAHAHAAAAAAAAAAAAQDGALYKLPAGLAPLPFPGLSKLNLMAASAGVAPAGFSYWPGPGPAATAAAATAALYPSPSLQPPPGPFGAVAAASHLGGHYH
# Procedure, shortened: (§1)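 Each value of binding signal is a hexamer's read frequency for a factor divided by the same hexamer's frequency in the tag-only sample. Barcoded, bead-captured GST fusions of human transcription factors made in yeast were pooled with that sample and incubated with 200 nmole of a random double-stranded 16-mer DNA library in Tris/NaCl/DTT/glycerol buffer at room temperature for 30 min. Washing, 0.1% formaldehyde crosslinking, proximity ligation, PCR and Illumina NextSeq500 sequencing followed.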
# ETV5 = ETV5 (Homo sapiens, UniProt P41161 1-510); conditions: protein: recombinant; tags: N-terminal GST; dsDNA, one strand shown
# Sequence of ETV5 (P41161 whole entry): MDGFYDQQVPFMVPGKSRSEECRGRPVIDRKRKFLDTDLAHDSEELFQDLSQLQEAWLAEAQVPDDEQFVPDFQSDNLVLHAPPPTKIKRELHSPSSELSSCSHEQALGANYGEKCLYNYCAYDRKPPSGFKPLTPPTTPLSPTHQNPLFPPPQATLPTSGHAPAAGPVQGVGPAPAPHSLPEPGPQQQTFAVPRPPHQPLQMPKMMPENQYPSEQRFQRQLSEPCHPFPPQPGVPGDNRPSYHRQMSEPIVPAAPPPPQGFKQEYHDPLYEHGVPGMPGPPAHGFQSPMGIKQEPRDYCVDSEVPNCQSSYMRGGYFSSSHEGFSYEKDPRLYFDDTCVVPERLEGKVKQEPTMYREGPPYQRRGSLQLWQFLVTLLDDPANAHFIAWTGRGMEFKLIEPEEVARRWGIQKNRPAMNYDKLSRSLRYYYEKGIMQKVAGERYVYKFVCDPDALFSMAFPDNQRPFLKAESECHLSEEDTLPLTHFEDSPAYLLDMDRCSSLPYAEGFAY
# Procedure, shortened: as §1
# HSF1 = HSF1 (Homo sapiens, UniProt Q00613 1-529); conditions: protein: recombinant; tags: N-terminal GST; chain copies: 3; dsDNA, one strand shown
# Sequence of HSF1 (Q00613 whole entry): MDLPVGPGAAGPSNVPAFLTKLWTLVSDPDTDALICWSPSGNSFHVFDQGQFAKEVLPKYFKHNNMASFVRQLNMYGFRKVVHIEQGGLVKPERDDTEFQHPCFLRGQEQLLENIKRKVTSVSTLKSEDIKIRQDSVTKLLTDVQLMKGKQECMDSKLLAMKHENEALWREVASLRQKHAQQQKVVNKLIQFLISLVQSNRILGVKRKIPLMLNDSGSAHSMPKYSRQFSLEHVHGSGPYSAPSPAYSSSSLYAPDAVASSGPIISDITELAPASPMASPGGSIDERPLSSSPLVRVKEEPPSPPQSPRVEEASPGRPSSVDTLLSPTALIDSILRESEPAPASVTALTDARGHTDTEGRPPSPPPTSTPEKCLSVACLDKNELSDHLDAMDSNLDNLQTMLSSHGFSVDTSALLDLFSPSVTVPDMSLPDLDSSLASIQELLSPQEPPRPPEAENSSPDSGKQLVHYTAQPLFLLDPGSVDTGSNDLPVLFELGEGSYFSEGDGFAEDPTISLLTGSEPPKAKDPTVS
# Procedure, shortened: as §1
# SPIC = target: T2, SPIC (Homo sapiens, UniProt Q8N5J4 1-248); conditions: protein: recombinant; tags: N-terminal GST; dsDNA, one strand shown
# T2 sequence: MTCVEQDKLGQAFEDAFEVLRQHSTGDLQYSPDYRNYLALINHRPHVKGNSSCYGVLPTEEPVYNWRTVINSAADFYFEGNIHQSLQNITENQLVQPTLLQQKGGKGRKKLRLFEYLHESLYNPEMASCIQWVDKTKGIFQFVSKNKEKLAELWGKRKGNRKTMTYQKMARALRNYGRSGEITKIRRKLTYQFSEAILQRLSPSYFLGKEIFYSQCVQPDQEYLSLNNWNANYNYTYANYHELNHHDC
# Procedure, shortened: as §1
# ELF4 = ELF4 (Homo sapiens, UniProt Q99607 1-663); conditions: protein: recombinant; tags: N-terminal GST; dsDNA, one strand shown
# Sequence of ELF4 (Q99607 whole entry): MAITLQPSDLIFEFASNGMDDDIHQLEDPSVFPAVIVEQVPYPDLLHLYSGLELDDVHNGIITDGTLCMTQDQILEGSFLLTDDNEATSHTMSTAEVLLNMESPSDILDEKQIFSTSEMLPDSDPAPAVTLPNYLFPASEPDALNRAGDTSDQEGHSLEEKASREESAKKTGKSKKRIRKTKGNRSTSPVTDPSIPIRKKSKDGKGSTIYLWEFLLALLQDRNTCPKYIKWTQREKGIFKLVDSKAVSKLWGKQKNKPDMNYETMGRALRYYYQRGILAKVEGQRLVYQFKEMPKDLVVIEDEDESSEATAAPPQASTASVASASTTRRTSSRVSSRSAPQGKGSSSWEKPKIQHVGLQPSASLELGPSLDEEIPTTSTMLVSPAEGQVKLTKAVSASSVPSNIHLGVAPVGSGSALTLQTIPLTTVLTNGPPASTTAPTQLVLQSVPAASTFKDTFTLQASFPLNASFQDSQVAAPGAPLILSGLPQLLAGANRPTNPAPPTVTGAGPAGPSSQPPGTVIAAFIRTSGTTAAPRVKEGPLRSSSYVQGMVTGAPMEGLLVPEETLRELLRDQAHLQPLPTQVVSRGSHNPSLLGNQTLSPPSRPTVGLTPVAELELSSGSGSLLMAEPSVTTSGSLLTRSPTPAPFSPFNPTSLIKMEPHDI
# Procedure, shortened: as §1
# ELK4 = target: T3, ELK4 (Homo sapiens, UniProt P28324-2 1-405); conditions: protein: recombinant; tags: N-terminal GST; dsDNA, one strand shown
# T3 sequence: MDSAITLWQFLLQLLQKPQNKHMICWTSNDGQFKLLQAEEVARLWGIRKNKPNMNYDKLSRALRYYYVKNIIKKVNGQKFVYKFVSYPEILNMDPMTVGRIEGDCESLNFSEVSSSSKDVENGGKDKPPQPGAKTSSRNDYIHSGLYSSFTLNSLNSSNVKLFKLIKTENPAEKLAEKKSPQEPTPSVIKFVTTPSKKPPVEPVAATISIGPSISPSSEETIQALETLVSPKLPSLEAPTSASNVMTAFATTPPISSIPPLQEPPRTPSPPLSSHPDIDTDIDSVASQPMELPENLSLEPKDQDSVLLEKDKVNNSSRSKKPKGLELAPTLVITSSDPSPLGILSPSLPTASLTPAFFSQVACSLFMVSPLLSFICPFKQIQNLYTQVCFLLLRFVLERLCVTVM
# Procedure, shortened: as §1
# ETV2 = target: T4, ETV2 (Homo sapiens, UniProt O00321 1-342); conditions: protein: recombinant; tags: N-terminal GST; dsDNA, one strand shown
# T4 sequence: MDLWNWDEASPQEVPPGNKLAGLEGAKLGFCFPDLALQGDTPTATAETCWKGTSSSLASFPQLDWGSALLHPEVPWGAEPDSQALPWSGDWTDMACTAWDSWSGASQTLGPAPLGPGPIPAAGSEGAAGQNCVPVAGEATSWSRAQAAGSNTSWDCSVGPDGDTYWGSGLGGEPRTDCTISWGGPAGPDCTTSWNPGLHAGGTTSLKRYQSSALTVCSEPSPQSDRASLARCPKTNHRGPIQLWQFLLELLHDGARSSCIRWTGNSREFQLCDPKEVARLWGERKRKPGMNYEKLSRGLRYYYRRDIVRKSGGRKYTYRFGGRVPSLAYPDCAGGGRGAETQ
# Procedure, shortened: as §1
# ELF3 = target: T5, ELF3 (Homo sapiens, UniProt P78545 1-371); conditions: protein: recombinant; tags: N-terminal GST; dsDNA, one strand shown
# T5 sequence: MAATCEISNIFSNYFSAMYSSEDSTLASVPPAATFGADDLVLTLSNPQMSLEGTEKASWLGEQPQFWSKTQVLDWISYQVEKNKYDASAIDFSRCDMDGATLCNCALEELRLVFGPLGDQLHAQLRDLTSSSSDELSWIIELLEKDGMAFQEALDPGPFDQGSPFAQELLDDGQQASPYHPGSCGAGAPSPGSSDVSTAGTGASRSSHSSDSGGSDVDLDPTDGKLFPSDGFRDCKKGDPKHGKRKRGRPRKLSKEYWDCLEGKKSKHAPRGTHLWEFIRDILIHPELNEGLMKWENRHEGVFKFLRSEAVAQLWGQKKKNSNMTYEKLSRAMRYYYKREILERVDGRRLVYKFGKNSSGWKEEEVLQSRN
# Procedure, shortened: as §1
# CRX = CRX (Homo sapiens, UniProt O43186 1-299); conditions: protein: recombinant; tags: N-terminal GST; dsDNA, one strand shown
# Sequence of CRX (O43186 whole entry): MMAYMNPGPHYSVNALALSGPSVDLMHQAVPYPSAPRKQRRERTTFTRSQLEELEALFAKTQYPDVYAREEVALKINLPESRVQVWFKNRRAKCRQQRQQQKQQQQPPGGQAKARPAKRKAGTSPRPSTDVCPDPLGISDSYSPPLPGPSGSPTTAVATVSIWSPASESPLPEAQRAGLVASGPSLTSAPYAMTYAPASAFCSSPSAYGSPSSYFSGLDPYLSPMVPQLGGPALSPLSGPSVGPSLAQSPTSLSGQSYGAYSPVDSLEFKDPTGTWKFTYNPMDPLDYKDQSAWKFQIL
# Procedure, shortened: as §1
# ETV1 = ETV1 (Homo sapiens, UniProt P50549 1-477); conditions: protein: recombinant; tags: N-terminal GST; dsDNA, one strand shown
# Sequence of ETV1 (P50549 whole entry): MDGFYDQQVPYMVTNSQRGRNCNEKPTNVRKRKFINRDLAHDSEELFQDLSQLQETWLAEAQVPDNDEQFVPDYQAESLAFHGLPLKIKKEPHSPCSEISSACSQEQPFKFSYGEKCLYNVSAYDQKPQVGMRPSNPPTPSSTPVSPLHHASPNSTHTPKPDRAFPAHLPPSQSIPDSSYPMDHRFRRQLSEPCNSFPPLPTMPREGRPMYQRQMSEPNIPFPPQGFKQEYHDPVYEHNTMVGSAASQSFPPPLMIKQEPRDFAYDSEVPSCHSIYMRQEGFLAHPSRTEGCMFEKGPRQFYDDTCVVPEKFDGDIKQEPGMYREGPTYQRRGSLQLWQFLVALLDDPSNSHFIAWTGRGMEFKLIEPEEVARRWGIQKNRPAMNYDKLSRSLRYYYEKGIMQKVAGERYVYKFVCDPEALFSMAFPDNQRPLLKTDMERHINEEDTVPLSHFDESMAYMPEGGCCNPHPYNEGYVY
# Procedure, shortened: as §1
# ERF = target: T6, ERF (Homo sapiens, UniProt P50548 1-548); conditions: protein: recombinant; tags: N-terminal GST; dsDNA, one strand shown
# T6 sequence: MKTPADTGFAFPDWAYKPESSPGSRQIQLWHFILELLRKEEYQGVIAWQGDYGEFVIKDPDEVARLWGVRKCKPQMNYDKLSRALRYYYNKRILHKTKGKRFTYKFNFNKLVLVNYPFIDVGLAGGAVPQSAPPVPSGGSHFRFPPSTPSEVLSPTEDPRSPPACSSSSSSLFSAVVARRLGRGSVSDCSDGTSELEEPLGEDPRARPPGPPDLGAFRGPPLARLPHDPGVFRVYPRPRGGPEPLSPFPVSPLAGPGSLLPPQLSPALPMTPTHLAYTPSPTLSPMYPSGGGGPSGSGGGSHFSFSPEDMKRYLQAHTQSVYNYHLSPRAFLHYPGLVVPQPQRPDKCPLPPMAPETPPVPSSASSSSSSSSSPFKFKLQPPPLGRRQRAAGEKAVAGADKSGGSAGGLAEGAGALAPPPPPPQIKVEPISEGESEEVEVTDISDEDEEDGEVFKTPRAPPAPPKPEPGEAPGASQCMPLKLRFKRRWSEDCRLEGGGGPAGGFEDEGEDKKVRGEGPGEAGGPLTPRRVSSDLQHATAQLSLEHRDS
# Procedure, shortened: as §1
# ETV3L = target: T7, ETV3L (Homo sapiens, UniProt Q6ZN32 1-361); conditions: protein: recombinant; tags: N-terminal GST; dsDNA, one strand shown
# T7 sequence: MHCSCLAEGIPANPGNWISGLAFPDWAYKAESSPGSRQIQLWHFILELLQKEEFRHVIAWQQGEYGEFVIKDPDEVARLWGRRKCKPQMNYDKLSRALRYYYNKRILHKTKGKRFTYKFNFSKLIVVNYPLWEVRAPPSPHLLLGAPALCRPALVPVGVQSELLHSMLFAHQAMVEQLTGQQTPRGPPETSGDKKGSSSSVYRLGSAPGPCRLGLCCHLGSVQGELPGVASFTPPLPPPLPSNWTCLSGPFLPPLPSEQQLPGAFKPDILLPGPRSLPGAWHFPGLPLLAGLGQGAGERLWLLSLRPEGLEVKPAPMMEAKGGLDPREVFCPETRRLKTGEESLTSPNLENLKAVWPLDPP
# Procedure, shortened: as §1
# ETS2 = target: T8, ETS2 (Homo sapiens, UniProt P15036 1-469); conditions: protein: recombinant; tags: N-terminal GST; dsDNA, one strand shown
# T8 sequence: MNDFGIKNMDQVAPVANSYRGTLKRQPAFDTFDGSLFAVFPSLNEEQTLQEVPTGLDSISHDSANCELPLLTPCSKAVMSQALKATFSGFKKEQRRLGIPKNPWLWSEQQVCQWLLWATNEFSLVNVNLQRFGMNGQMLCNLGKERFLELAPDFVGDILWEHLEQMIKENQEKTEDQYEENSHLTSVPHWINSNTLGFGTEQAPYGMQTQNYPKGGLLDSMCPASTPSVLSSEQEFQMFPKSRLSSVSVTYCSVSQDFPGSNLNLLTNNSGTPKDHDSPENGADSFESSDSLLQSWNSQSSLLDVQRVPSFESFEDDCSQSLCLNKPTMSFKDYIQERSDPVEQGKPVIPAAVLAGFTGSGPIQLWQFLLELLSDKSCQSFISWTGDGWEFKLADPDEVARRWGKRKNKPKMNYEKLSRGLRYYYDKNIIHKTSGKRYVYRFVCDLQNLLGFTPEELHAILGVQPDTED
# Procedure, shortened: as §1
# SPDEF = target: T9, SPDEF (Homo sapiens, UniProt O95238 1-335); conditions: protein: recombinant; tags: N-terminal GST; dsDNA, one strand shown
# T9 sequence: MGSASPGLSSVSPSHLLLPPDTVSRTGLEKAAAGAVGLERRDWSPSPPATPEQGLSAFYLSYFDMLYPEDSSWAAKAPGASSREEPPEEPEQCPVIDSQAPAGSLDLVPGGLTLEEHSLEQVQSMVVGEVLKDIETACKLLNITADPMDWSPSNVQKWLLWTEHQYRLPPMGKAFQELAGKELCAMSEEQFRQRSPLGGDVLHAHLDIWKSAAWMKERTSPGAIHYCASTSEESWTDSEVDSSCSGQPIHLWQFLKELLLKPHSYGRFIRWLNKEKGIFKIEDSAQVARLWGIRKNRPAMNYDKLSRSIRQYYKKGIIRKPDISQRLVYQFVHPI
# Procedure, shortened: as §1
# ETV7 = target: T10, ETV7 (Homo sapiens, UniProt Q9Y603 1-341); conditions: protein: recombinant; tags: N-terminal GST; dsDNA, one strand shown
# T10 sequence: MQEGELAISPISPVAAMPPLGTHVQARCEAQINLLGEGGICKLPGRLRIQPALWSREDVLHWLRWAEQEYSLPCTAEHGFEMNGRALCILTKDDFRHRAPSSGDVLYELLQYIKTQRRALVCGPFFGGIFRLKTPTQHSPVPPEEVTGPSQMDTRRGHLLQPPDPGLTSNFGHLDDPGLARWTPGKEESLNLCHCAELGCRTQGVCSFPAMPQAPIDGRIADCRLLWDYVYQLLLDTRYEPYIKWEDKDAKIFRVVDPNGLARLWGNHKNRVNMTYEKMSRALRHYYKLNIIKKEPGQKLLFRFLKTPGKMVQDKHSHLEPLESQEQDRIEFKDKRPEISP
# Procedure, shortened: as §1
# ELF5 = target: T11, ELF5 (Homo sapiens, UniProt Q9UKW6-2 1-255); conditions: protein: recombinant; tags: N-terminal GST; dsDNA, one strand shown
# T11 sequence: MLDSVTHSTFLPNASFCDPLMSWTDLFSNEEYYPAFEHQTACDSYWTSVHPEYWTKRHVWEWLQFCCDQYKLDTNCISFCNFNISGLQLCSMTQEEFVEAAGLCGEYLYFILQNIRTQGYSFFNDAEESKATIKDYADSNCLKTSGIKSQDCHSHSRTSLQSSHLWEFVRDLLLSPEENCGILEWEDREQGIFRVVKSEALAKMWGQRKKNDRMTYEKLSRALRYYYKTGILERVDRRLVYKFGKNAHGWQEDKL
# Procedure, shortened: as §1
# ETV3 = target: T12, ETV3 (Homo sapiens, UniProt P41162-2 1-143); conditions: protein: recombinant; tags: N-terminal GST; dsDNA, one strand shown
# T12 sequence: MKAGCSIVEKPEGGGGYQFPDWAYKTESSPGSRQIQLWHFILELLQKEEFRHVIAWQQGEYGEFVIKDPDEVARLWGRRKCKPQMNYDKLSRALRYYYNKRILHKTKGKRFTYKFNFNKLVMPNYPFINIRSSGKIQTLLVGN
# Procedure, shortened: as §1
# ETV6 = ETV6 (Homo sapiens, UniProt P41212 1-452); conditions: protein: recombinant; tags: N-terminal GST; dsDNA, one strand shown
# Sequence of ETV6 (P41212 whole entry): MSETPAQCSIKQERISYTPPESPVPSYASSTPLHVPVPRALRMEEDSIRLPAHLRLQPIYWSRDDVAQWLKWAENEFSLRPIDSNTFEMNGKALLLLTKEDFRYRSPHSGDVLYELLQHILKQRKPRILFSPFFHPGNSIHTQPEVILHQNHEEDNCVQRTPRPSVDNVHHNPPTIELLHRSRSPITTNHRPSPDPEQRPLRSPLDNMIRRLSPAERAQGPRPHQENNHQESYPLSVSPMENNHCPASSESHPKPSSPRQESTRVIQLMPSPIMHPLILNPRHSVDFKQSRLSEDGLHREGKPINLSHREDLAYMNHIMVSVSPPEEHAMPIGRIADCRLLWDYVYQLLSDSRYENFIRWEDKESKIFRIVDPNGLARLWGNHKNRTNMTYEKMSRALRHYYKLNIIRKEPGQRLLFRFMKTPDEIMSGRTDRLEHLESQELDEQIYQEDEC
# Procedure, shortened: as §1
sequence,measurement,setting,value
GTTCTG,binding signal,FEV,"1.03 fold enrichment (6-mer frequency, TF over GST control)"
same,binding signal,ETV5,"1.08 fold enrichment (6-mer frequency, TF over GST control)"
same,binding signal,HSF1,"1.84 fold enrichment (6-mer frequency, TF over GST control)"
same,binding signal,SPIC,"1.1 fold enrichment (6-mer frequency, TF over GST control)"
same,binding signal,ELF4,"1.14 fold enrichment (6-mer frequency, TF over GST control)"
same,binding signal,ELK4,"1.3 fold enrichment (6-mer frequency, TF over GST control)"
same,binding signal,ETV2,"1.09 fold enrichment (6-mer frequency, TF over GST control)"
same,binding signal,ELF3,"1.12 fold enrichment (6-mer frequency, TF over GST control)"
same,binding signal,CRX,"1.01 fold enrichment (6-mer frequency, TF over GST control)"
same,binding signal,ETV1,"1.1 fold enrichment (6-mer frequency, TF over GST control)"
same,binding signal,ERF,"1.12 fold enrichment (6-mer frequency, TF over GST control)"
same,binding signal,ETV3L,"1.23 fold enrichment (6-mer frequency, TF over GST control)"
same,binding signal,ETS2,"1.05 fold enrichment (6-mer frequency, TF over GST control)"
same,binding signal,SPDEF,"1 fold enrichment (6-mer frequency, TF over GST control)"
same,binding signal,ETV7,"1.07 fold enrichment (6-mer frequency, TF over GST control)"
same,binding signal,ELF5,"1.1 fold enrichment (6-mer frequency, TF over GST control)"
same,binding signal,ETV3,"1.13 fold enrichment (6-mer frequency, TF over GST control)"
same,binding signal,ETV6,"1.1 fold enrichment (6-mer frequency, TF over GST control)"
